Each structure is given as a SMILES string. “And” between values parts separate entries of the source, which are not always exact repeats. Equal values may be shown once. Records with an inconclusive call do not appear. The source holds several records for some structures; these can differ, active in one and inactive in another. The source made the active and inactive calls. Calls follow the shape of the dose curve; as a rule, active = well fitted cell-killing curve with a large enough effect; inconclusive = small, poorly fitted or top-dose-only effect, or effect the other way; inactive = no such curve, though single readings can be large or run the other way.
Potency is read from the fitted curve at half-maximal effect.

This assay is described as follows: Viability qHTS for spleen associated tyrosine kinase inhibitor (SYKi) drug resistant MV4-11 cells (AID 1963824). Also: nearly all actives have a fitted effect of over 35% in size. The settings on record: SYKi-resistant MV4-11 viability, CellTiter-Glo, 72 h; series mostly up to 45 µM; viability, % of control: at the top concentration. The text has this: Department of Medicine, Hematology/Oncology
University Hospital Frankfurt, Germany.
Trials have shown promising clinical activity of the selective SYK inhibitor entospletinib in patients with high expressing HOXA9/MEIS1 acute leukemias. As the development of resistance mechanisms is a common problem in the use of targeted drugs, we performed a chemical library screen to identify drug sensitivities in SYK inhibitor resistant AML cells. […] Glucocorticoids are potent immunosuppressants which work in part by inhibiting the transcription of cytokine genes.
Described herein is a viability screen to look for activity in the SYK inhibitor drug resistant cell line against four NCATS compound libraries (MIPE 5.0, NPC, NPACT, and Kinase) totaling 11372 compounds. Active hits were reacquired for confirmation and further secondary assay testing.
SEQUENCE No. (e.g., 1, 2, 3, etc.); […] (e.g., Cells, Incubation, Reagent, etc.); VALUE; DESCRIPTION.
1; Media; 2uL; white, solid-bottom Corning assay plate.
2; Compounds; 23nL; Echo acoustic dispenser.
3; Cell; 5uL; 500 cells per well.
4: Incubation; 72hr; 37 C, 5% CO2, 95% humidity.
5; Reagent; 3uL; CellTiter-Glo reagent (Promega).
6; Incubation; 10min; room temperature.
7; Detection; Luminescence; ViewLux plate reader (PerkinElmer).
NOTES (numbers refer to Sequence numbers above
1. Quantitative high-throughput screening (qHTS) of small molecule compounds was conducted on drug resistant SYKi MV4-11 cell line.
2. Twenty-three nanoliter of small molecule compounds were added to each assay plates using the Echo acoustic dispenser (Beckman Coulter).
3. Cells were seeded into the assay plates at a final density of 500 cells in 5uL of media per well using the Multidrop Combi dispenser.
4. Plates were covered with stainless steel gasketed lids and incubated for 72 hours at standard cell culture conditions.
5. Viability was assessed by adding 3uL of CellTiter-Glo detection reagent (Promega).
6. Plates were covered with gasket lids and incubated for 10 minutes at room temperature.
7. Luminescence was measured on a ViewLux plate reader (PerkinElmer).
On the technique in general: qHTS replaces the single test concentration by a dilution series.
Turning to `CCc1ccc(CCOc2ccc(CC3SC(=O)NC3=O)cc2)nc1` (stereo not given), the “viability, % of control” value was 78.6% (inactive).

Regarding `O=C(O)C1=CO[C@@H](O[C@@H]2O[C@H](CO)[C@@H](O)[C@H](O)[C@H]2O)[C@@H]2C(CO)=CC[C@H]12`, the Potency is 12.8 µM (active) and inactive.

In the case of `CNC(=O)c1c(F)cccc1Nc1nc(Nc2cc3c(cc2OC)CCN3C(=O)CN(C)C)nc2[nH]ccc12`, the Potency was 2.91 µM (active) and 4.68 µM (active).

As for `C/C=C(\C)C(=O)O[C@H]1[C@H](O)[C@]2(COC(C)=O)[C@H](O)C[C@]3(C)C(=CCC4[C@@]5(C)CC[C@H](O[C@@H]6O[C@H](C(=O)O)[C@@H](O[C@@H]7O[C@H](CO)[C@@H](O)[C@H](O)[C@H]7O)[C@H](O)[C@H]6O[C@@H]6O[C@H](CO)[C@@H](O)[C@H](O)[C@H]6O)[C@](C)(CO)C5CC[C@]43C)[C@@H]2CC1(C)C` (stereo not given in full), the viability, % of control is 97.8% [at 9.25 µM] (inactive).

As to `CC(C)C(N)C(=O)OCCOCn1cnc2c(=O)[nH]c(N)nc21` (stereo not given), the “viability, % of control” value was 88.5% (inactive).

In the case of `COc1ccc(-c2cnc3ccc(NCc4ccc(S(N)(=O)=O)cc4)nn23)cc1OC`, the Potency is 1.64 µM (active).

For `CC(=O)N[C@H]1[C@H](O[C@H]2CC[C@@]3(C)C(CC[C@]4(C)C3CC=C3C5CC(C)(C)CC[C@]5(C(=O)O)[C@H](O)C[C@]34C)C2(C)C)O[C@H](CO[C@@H]2OC[C@H](O)[C@H](O)[C@H]2O[C@@H]2OC[C@@H](O)[C@H](O)[C@H]2O)[C@@H](O)[C@@H]1O` (stereo not given in full), the viability, % of control was 113% [at 9.25 µM] (inactive).

In the case of `CCc1cc2c(=O)c(-c3nc4ccccc4s3)coc2c(CN2CCCCC2)c1O`, the “viability, % of control” value is 82.9% [at 17.3 µM] (inactive).

As for `COc1cccc([C@@H](C)NCCCc2ccccc2Cl)c1`, the Potency was 14.8 µM (active).

Consider `C=C1CC[C@@H]2[C@@](C)(CO[C@@H]3O[C@H](CO)[C@@H](O)[C@H](O)[C@H]3O)[C@H](O)CC[C@@]2(C)[C@@H]1CC/C(C)=C/CO[C@@H]1O[C@H](CO)[C@@H](O)[C@H](O)[C@H]1O`, for which the “viability, % of control” value is 90.2% [at 17.3 µM] (inactive).

Regarding `C[C@@H]1O[C@@H](O[C@H]2[C@H](O[C@H]3[C@H](O[C@H]4CC[C@@]5(C)C(CC[C@]6(C)C5CC=C5[C@@H]7CC(C)(C(=O)O)C[C@@H](O)[C@]7(C)CC[C@]56C)[C@@]4(C)CO)O[C@H](C(=O)O)[C@@H](O)[C@@H]3O)O[C@H](CO)[C@H](O)[C@@H]2O)[C@H](O)[C@H](O)[C@H]1O` (stereo not given in full), the viability, % of control was 77.5% [at 9.25 µM] (inactive).

In the case of `c1coc(CNc2ncnc3nc[nH]c23)c1`, the Potency is 18.6 µM (active).

With `C[N+](C)(C)CC[N+]1(C)Cc2c(Cl)c(Cl)c(Cl)c(Cl)c2C1`, the “viability, % of control” value is 83.7% (inactive).

For `CC(C)c1c(C(=O)Nc2ccccc2)c(-c2ccccc2)c(-c2ccc(F)cc2)n1CC[C@@H](O)C[C@@H](O)CC(=O)O`, the Potency is 2.11 µM (active) and 1.09 µM (active) and 910 nM (active).

For the molecule `CC(C)=CCC[C@](C)(O[C@@H]1O[C@H](CO[C@@H]2OC[C@H](O)[C@H](O)[C@H]2O)[C@@H](O)[C@H](O)[C@H]1O)[C@H]1CC[C@]2(C)[C@@H]1[C@H](O)C[C@@H]1[C@@]3(C)CC[C@H](O[C@@H]4O[C@H](CO)[C@@H](O)[C@H](O)[C@H]4O[C@@H]4O[C@H](CO)[C@@H](O)[C@H](O)[C@H]4O)C(C)(C)[C@@H]3CC[C@]12C`, the “viability, % of control” value was 86% [at 17.3 µM] (inactive).

With `CC(=O)C12OC(C)(C)OC1CC1C3CCC4=CC(=O)C=CC4(C)C3(F)C(O)CC12C` (stereo not given), the “viability, % of control” value was 96.7% (inactive).

Turning to `CC(C)(O)c1ccccc1CC[C@@H](SCC1(CC(=O)O)CC1)c1cccc(/C=C/c2ccc3ccc(Cl)cc3n2)c1`, the “viability, % of control” value was 71% (inactive).

On to `O=C(O[C@H]1[C@H](Oc2ccc(O)cc2CO)O[C@H](CO)[C@@H](O)[C@@H]1O)c1ccccc1`, for which the “viability, % of control” value is 91.1% [at 17.3 µM] (inactive).

Turning to `Nc1nc(F)nc2c1ncn2[C@@H]1O[C@H](CO)[C@@H](O)[C@@H]1O`, the Potency is 13.2 µM (active) and 14.6 µM (active).

Consider `C[C@@H](O)[C@@H](C)Oc1nc(Nc2ccc(S(=N)(=O)C3CC3)cc2)ncc1C(F)(F)F` (stereo not given in full), for which the Potency is 11.8 µM (active).

Regarding `C[C@@]12O[C@@H](C[C@]1(O)CO)n1c3ccccc3c3c4c(c5c6ccccc6n2c5c31)CNC4=O`, the Potency was 0.0074 µM (active).

In the case of `CC(=O)Nc1c(I)cc(I)c(C(=O)O)c1I`, the “viability, % of control” value is 80.6% (inactive).

Regarding `COc1ccc2c(c1)CC[C@@H](CN(C)CC(=O)O)[C@H]2c1ccccc1`, the “viability, % of control” value was 86.2% (inactive).

As for `Cc1cc(Oc2ccc3nc(COc4ccc(CC5SC(=O)NC5=O)cc4)n(C)c3c2)cc(C)c1N` (stereo not given), the Potency is 16.6 µM (active).

Take `C=CCN1CCc2nc(N)sc2CC1`: the “viability, % of control” value is 81.1% (inactive).

Regarding `CCn1cc(C(=O)O)c(=O)c2cnc(N3CCNCC3)nc21`, the Potency was 2.99 µM (active).

As to `C=C1CC[C@H](O)CC1=C/C=C1\CCC[C@]2(C)[C@@H]([C@H](C)/C=C/[C@H](C)C(C)C)CC[C@@H]12`, the Potency was 9.2 µM (active).

Consider `O=C(Nc1cccc(Nc2nccc(Nc3cccc(C(F)(F)F)c3)n2)c1)C1CC1`, for which the Potency is 1.84 µM (active).

As to `COc1cc(C)c(C(=O)NC2C(C)OC(OC3CCC(C)C4C3C=C(C)C3/C(C)=C\CC/C(C)=C/C5(C)C=C(C(=O)O)C(C)CC56OC(=O)/C(=C(\O)C34C)C6=O)C(O)C2(C)O)c(O)c1` (stereo not given), the viability, % of control was 77% [at 9.25 µM] (inactive).

On to `Cn1c2ccc(NC(=O)c3ccccc3)cc2c(=O)n2nc(C(=O)O)cc12`, for which the “viability, % of control” value is 99.7% [at 17.3 µM] (inactive).

Regarding `CC(=O)OC12CC(C)C(O)C1/C=C(/COC1OC(CO)C(O)C(O)C1O)CCC1C(/C=C(\C)C2=O)C1(C)C` (stereo not given), the “viability, % of control” value was 94.3% [at 17.3 µM] (inactive).

Regarding `COc1cc(C2Oc3c(O)cc(CCCO)cc3C2CO)ccc1O[C@H]1O[C@H](C)[C@@H](O)[C@H](O)[C@@H]1O` (stereo not given in full), the “viability, % of control” value was 90.1% [at 17.3 µM] (inactive).

Regarding `Cc1cccc(C)c1OCC(=O)N[C@@H](Cc1ccccc1)[C@@H](O)C[C@H](Cc1ccccc1)NC(=O)[C@H](C(C)C)N1CCCNC1=O`, the Potency is 23.7 µM (active).

As to `C[C@@H](CN1CCC(n2c(=O)[nH]c3cc(Cl)ccc32)CC1)NC(=O)c1ccc2ccccc2c1`, the Potency was 11.6 µM (active).

With `C#C[C@]1(O)CC[C@H]2[C@@H]3CCC4=CC(=O)CC[C@@H]4[C@H]3CC[C@@]21CC`, the Potency was 9.34 µM (active).

With `CC[C@H](C)C(=O)O[C@H]1CCC=C2C=C[C@H](C)[C@H](CC[C@@H]3C[C@@H](O)CC(=O)O3)[C@H]21`, the Potency is 4.68 µM (active).

With `CC(C)(O)CNc1ncc(-c2ccnc(Nc3ccncc3)n2)c(CC2CC2)n1`, the Potency was 1.18 µM (active).

`NC(=O)c1cccc2c(NC(CN3CCC3)c3ccc(Cl)c(C(F)(F)F)c3)ncnc12` (stereo not given): the Potency was 2.35 µM (active).

As for `CC(C)C[C@H](NC(=O)[C@@H](NC(=O)c1cccc(-c2ccccc2)n1)[C@@H](C)O)B(O)O`, the Potency was 0.0204 µM (active).

As for `CC(=O)O[C@H]1C(=O)[C@@]2(C)[C@H]([C@H](OC(=O)c3ccccc3)[C@]3(O)C[C@H](OC(=O)[C@H](O)[C@@H](NC(=O)c4ccccc4)c4ccccc4)C(C)=C1C3(C)C)[C@]1(OC(C)=O)CO[C@@H]1C[C@@H]2O`, the Potency was 0.0044 µM (active).

Source of the values: PubChem BioAssay (NCATS).
